Screening results from PubChem.
Most compounds without a hit are left out; they make up all but 4.6% or so of the library.
PNC inhibitor: inhibitors of perinucleolar compartment assembly; activity change (PNC), negative = inhibition, % at 10 µM; PC3M PTB-GFP, PNC prevalence imaging, 16 h; hits give low values; hit rate 3.1% among 140,000; AID 2417;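 active = readout at or below -70, meaning at least 70% loss of cells showing the perinucleolar compartment, a nuclear body marking cancer cells; inconclusive = readout between -30 and a set limit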;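 note: plate controls were DMSO wells for no effect and camptothecin positive control wells for full effect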
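PC3M cells stably expressing PTB-GFP, 750–1000 cells/well, treated 16 h at 37 °C with compound (23 nl of library stock), in duplicate. After paraformaldehyde fixation and Hoechst stain, imaged at 20x; PNC prevalence scored by image analysis.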
Tau fibril ThT: tau fibrillization inhibition (ThT binding); P10636; recombinant tau K18 P301L, heparin-induced fibrillization, ThT fluorescence; Potency, µM (top dose mostly 57.4 µM), inactives show top-dose activity, negative = inhibition, actives largely listed as inhibitors; hit rate 2.1% among 270,000; AID 1460; note: potency is the fitted concentration of half-maximal effect; nearly all actives have a fitted effect of over 55% in size
Target sequence (P10636 561-689 P618L limits assumed): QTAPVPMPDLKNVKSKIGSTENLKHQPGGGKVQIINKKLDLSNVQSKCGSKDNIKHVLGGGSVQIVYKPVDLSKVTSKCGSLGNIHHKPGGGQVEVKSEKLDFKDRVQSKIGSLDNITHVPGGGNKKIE
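Tau K18 P301L fragment (15 uM unlabeled plus 0.24 uM Alexa 594-labeled) in 100 mM sodium acetate pH 7 with compound, fibrillization induced by 20 uM heparin for 6 hr at 37 C. Thioflavin T (30 uM) added, fluorescence read after 1 hr (ex 450, em 510 nm).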
Tau fluor cs: counter-screen for tau fibril formation inhibitors | tau K18 P301L (four-repeat tau fragment) Alexa594 fluorescence, heparin fibrillization | hit rate 0.93% among 280,000 | Potency, µM (titrated, usually from 57.7 µM), without a hit: at the highest dose activity change, negative = decrease; note: potency is the fitted concentration of half-maximal effect; nearly all actives have a fitted effect of over 55% in size
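Human K18 P301L tau (15 uM unlabeled plus 0.24 uM Alexa 594-labeled, final) in 100 mM sodium acetate pH 7 was mixed with compound and 20 uM heparin and incubated 6 hr at 37 C.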
Tau fibril FP: inhibitors of human tau fibril formation. K18 P301L tau heparin fibrillization, Alexa594 FP, 6 h. hit rate 0.39% among 280,000. Potency, µM (doses to about 57.7 µM), without a hit: top-dose activity, negative = inhibition, actives largely listed as inhibitors; note: potency is the fitted concentration of half-maximal effect; nearly all actives have a fitted effect of over 55% in size
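Compound effects on tau fibrillization are measured by Alexa 594 fluorescence polarization (ex 555, em 632 nm). K18 P301L tau is used at 15 uM with 0.24 uM labeled tracer, and 20 uM heparin induces aggregation over 6 hr at 37 C.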
TRb-SRC2 inh: inhibitors of human thyroid hormone receptor beta-SRC2 interaction; P10828; TRbeta-SRC2 peptide binding, fluorescence polarization; receptor liganded with 1 µM T3; Potency, µM (titrated, usually from 106 µM), without a hit: top-dose activity change, negative = inhibition, usual class: inhibitors; hit rate 0.065% among 280,000; AID 1469;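 note: potency is the fitted concentration of half-maximal effect; plate controls were bound peptide for no effect and peptide without receptor for full effect; nearly all actives have a fitted effect of over 50% in size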
Target sequence (P10828 whole entry, looked up): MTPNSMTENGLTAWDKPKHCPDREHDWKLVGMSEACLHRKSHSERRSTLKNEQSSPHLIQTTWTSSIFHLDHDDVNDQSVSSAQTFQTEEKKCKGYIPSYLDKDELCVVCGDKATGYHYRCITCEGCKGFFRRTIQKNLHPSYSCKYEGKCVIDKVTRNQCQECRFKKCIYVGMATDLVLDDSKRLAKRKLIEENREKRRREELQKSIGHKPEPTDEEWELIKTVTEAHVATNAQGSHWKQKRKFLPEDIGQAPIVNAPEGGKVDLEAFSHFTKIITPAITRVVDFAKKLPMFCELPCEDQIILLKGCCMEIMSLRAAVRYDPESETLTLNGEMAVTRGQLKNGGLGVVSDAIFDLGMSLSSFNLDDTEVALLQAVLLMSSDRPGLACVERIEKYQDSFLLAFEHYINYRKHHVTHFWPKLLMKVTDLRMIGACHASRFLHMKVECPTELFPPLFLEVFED
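TRb LBD 0.6 uM + Texas Red SRC2 peptide 20 nM, 1 uM T3, Tris buffer w/ 5% DMSO; compound pinned, 5 h RT; FP read ex 555/em 632; normalized to unbound and bound controls.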
TexasRed fluor: counter-screen for TRb-SRC2 inhibitors: fluorescence interference. hit rate 0.29% among 280,000. AID 1479. Potency, µM (doses to about 106 µM), for inactives: at the highest dose fluorescence change, negative = quenching. TRb/SRC2 Texas Red total fluorescence interference; active = well fitted curve in either direction with a large enough effect; inconclusive = small, poorly fitted or top-dose-only effect; note: potency is the fitted concentration of half-maximal effect
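Human TRb ligand-binding domain at 0.6 uM with 20 nM Texas Red SRC2 peptide in Tris buffer containing 1 uM T3 and 5% DMSO, incubated with compound 5 h at ambient temperature. Total fluorescence (555/632 nm) calculated as parallel + 2 × perpendicular.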
An asterisk follows results filed as active; ? = inconclusive; / = not tested or not shown; [ ] = remark or other dose. Unless noted, calls come from the whole dose curve; as a rule, active = well fitted curve in the direction sought with a large enough effect; inconclusive = small, poorly fitted or top-dose-only effect, or another doubt; inactive = no such curve, though single readings can be large; an effect the other way counts as inactive or inconclusive. Unless noted, % is set by controls: 0 for no effect and ±100 for the full control effect.

SMILES | PNC inhibitor | Tau fibril ThT | Tau fluor cs | Tau fibril FP | TRb-SRC2 inh | TexasRed fluor
Cc1ccc(NC(=O)c2ccc3[nH]c(C)cc(=O)c3c2)cc1 | / | -10% | 6% | 3% | 5% | -2%
Cc1ccc(N(CC(O)CN2CCOCC2)S(=O)(=O)c2ccc3ccccc3c2)cc1 (stereo not given) | 2 | -1% | -7% | 4% | -2% | 3%
O=C(NCc1ccccc1Cl)c1ccc2nc(Cc3ccccc3)oc2c1 | / | -3% | -21% | 7% | 6% | 1%
CCc1cccc2c(C(=O)CCl)c[nH]c12 | ? | -7% | -4% | -1% | -1% | -4%
CC(=O)Nc1ccc(S(=O)(=O)Oc2ccc(/C=N/NC(=O)c3ccc(Cl)cc3)cc2)cc1 | 38 | ? | ? | 13µM* | 14% | 3%
CCC(=O)Nc1nc(-c2ccc3c(c2)OCCO3)cs1 | -9 | ? | -8% | 8% | 3% | -1%
COC(=O)c1c[nH]n2c(=O)cc(C)nc12 | -3 | 4% | -11% | -2% | -11% | -5%
Cc1cnc(C(=O)Nc2ccc(C)c(S(=O)(=O)N(C)C)c2)cn1 | 0 | -1% | -4% | -2% | -17%[53 µM] | 35µM*[quencher]
COc1cccc(Oc2nccc(N(C)C)c2C#N)c1 | / | -4% | -3% | -6% | -9% | 2%
Cc1ccc(Cl)c2sc(NC(=O)CS(=O)(=O)c3ccc(Cl)cc3)nc12 | / | 1% | ? | 11µM* | -7% | 0%
Cc1nc(SCCO)c2oc3ccccc3c2n1 | -108* | 14% | 7% | 1% | -15% | -3%
COc1cc(/C=C2/C(=O)NN(c3cccc(F)c3)C2=O)ccc1OC(=O)c1ccco1 | -81* | ? | -15% | 3% | -5% | 2%
NC(=O)c1cc(N)ccc1N1CCCCC1 | / | -12% | -8% | -5% | -4% | -3%
CNC(=O)COC(=O)c1cc(-c2ccco2)nc2ccccc12 | / | ? | -25% | -3% | -1% | -11%
Clc1cccc(N/N=C/c2ccc(N3CCOCC3)s2)c1 | 17 | 13µM* | 16µM*[quencher] | ? | 7% | -49%
Oc1ccc2ccccc2c1C=NC12CN3CCN(CN(C3)C1)C2 | 35 | 20µM* | ? | ? | ? | -24%
COc1ccccc1OCc1ccc(C(=O)NCc2ccco2)o1 | -86* | -18% | -8% | -3% | -7% | 2%
COc1ccc(Nc2c3c(nc4ccc(NC(=O)c5ccc(F)cc5)cc24)CCCC3)cc1OC | / | 16µM* | ? | 8% | -3% | -1%
O=C(C1=C(O)C(=O)N(c2ncccn2)C1c1ccc(Cl)cc1)c1ccco1 (stereo not given) | 54 | -12% | -6% | 2% | / | /
Nc1nc(-c2ccccc2)c(N=Nc2ccccc2Cl)s1 | 26 | 5µM* | 4.5µM*[quencher] | ? | -1% | -1%
OC[C@@H]1[C@@H](c2ccccc2)C(c2ccccc2)=NN1c1ccccc1 | / | ? | 13µM*[quencher] | ? | 4% | -4%
CCN(CC)c1ccc(/C=N/NC(=O)c2ccc3nc[nH]c3c2)c(O)c1 | / | / | 14µM*[quencher] | 3% | 1% | -8%
O=C(CSc1nc2ccccc2n1S(=O)(=O)c1ccccc1)N1CCCCC1 | -6 | 5% | 4% | -6% | -5% | -1%
CN(Cc1ccccc1)c1ccc(N2C(=O)CCCC2=O)cc1[N+](=O)[O-] | -17 | -16% | -2% | -1% | 4% | 0%
Cc1ccc(OC(=O)c2ccc(N3CCOCC3)c([N+](=O)[O-])c2)cc1 | ? | 10µM* | ? | -1% | 0% | -2%
SMILES | PNC inhibitor | Tau fibril ThT | Tau fluor cs | Tau fibril FP | TRb-SRC2 inh | TexasRed fluor
O=C(O)c1cccc(N/N=C/c2cc(Br)cc(Br)c2O)c1 | ? | 11µM* | 18µM*[quencher] | ? | -4% | -18%
COCCn1nnnc1CN1CCOCC1 | -11 | 1% | 3% | 2% | -15% | -1%
N#Cc1cc2c(nc1SCc1cccnc1)CCCC2 | ? | -11% | -12% | -7% | -6% | 0%
Cc1ccc(-n2ncc3c(=O)n(CC(=O)NCc4ccco4)cnc32)cc1 | -100* | 5% | 5% | 1% | -7% | -7%
COC(=O)CNC(=O)C(C)NC(=O)OCc1ccccc1 (stereo not given) | -127* | 6% | -2% | 1% | 9% | 2%
O=c1c(-c2c(O)cc(O)c3c(=O)cc(-c4ccc(O)cc4)oc23)c(-c2ccc(O)cc2)oc2cc(O)cc(O)c12 | / | 16µM* | ? | ? | 15% | -14%
C=CCNC(=S)NNc1nc2c(c(=O)[nH]1)C1(CCCC1)Cc1ccccc1-2 | -9 | -8% | ? | -6% | -11% | -3%
CC(=O)Nc1sc(N/N=C\c2ccc(O)cc2)nc1-c1cccs1 | / | 14µM* | ? | -9% | 2% | 0%
O=c1c2c([nH]c3ccc(Br)cc13)CCCC2 | -23 | -2% | 1% | 1% | -1% | 1%
NS(=O)(=O)c1ccc(N/N=C2/CCCc3ccccc32)c([N+](=O)[O-])c1 | / | 7% | 2% | -4% | 3% | 1%
O=C1OC(c2ccccc2)=N/C1=C\N1CCCCC1 | 48 | 5% | -4% | 5% | -17% | -5%
O=C1C(Cl)=C(N2CCC(C(=O)O)CC2)C(=O)c2ccccc21 | / | 4.5µM* | 10µM*[quencher] | 11µM* | ? | -24%
Cc1[nH]c2ccccc2c1/C=C/C(=O)c1ccccc1 | 9 | ? | 18µM*[quencher] | 4% | 4% | -4%
COC(=O)c1sc(=S)sc1C(=O)OC | 42 | 3.2µM* | -19% | ? | -1% | -4%
O=C1CN(CC(=O)N2CCOCC2)c2ccccc2O1 | -118* | ? | -17% | -16% | -26% | ?
O=C1c2ccccc2C(=O)N1CCCCn1c(=O)oc2ccccc21 | 4 | -3% | 2% | 7% | -7% | 0%
CC(=O)Nc1ccc(NC(=O)c2ccccc2Sc2ccc([N+](=O)[O-])cc2Cl)cc1 | -80* | -10% | ? | 8% | 5% | -19%
O=C1CC(c2ccccc2)=NN1c1nc(-c2ccccc2)cs1 | / | 10µM* | ? | ? | ? | 32µM*[quencher]
CCc1ccc(NCc2cc3cc4c(cc3n(CC(=O)Nc3ccc(OC)cc3)c2=O)OCO4)cc1 | / | -1% | ? | ? | 7% | 1%
CC1(OC(=O)c2ccc(Cl)nc2)C(=O)C=C2C=C(c3ccc(C#N)cc3)OC=C2C1=O (stereo not given) | / | 25µM* | ? | ? | 6% | -1%
O=C(Nc1ccccc1N1CCCC1)c1ccc(Br)o1 | 10 | 2% | -1% | 8% | 10% | -2%
